Screening data deposited in PubChem BioAssay by National Center for Advancing Translational Sciences (NCATS).
EPAC1 ag – agonists of human EPAC1; EPAC1 agonist qHTS, biochemical assay; response scale: 100% = response to 6.5 mM cAMP; Potency, µM (series often up to 154 µM), for the others: at the top dose activation, usual class: activators; hit rate 0.073% among 360,000; also: nearly all actives have a fitted effect of over 60% in size
Target sequence (O95398 whole entry, looked up): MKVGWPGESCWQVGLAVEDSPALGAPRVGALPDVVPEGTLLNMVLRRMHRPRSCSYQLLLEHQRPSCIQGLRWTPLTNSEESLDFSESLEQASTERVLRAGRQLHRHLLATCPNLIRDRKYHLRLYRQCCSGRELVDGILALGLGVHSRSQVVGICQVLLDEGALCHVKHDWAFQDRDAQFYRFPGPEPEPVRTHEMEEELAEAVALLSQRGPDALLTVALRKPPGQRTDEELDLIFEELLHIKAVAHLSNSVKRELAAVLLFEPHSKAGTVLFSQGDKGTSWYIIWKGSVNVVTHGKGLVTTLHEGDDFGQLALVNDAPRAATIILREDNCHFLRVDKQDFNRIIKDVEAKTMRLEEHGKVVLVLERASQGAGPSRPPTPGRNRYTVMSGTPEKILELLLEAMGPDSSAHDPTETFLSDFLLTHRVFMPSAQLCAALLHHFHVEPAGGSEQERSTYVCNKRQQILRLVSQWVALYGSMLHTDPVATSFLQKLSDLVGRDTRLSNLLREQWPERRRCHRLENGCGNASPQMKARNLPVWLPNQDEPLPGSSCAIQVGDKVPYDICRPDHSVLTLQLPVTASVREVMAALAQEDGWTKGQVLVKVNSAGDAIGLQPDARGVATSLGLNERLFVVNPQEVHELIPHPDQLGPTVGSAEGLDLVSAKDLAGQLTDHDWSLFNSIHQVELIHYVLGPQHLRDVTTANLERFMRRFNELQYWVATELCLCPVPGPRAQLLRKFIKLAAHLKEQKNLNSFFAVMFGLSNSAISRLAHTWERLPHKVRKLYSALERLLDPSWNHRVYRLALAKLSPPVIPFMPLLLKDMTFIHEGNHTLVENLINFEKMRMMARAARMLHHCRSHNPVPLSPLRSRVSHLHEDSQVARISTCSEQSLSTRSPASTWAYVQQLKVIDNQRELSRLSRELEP
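Read-out is the fluorescence drop as BODIPY-GDP leaves Rap1B (480 nm excitation, 540 nm emission), recorded every 5 minutes over 30 minutes. Reactions held 100 nM EPAC1, 250 nM Rap1B–BODIPY-GDP and 50 uM GDP, with 6.5 mM cAMP setting full activation.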
EPAC2 agonist – activates human EPAC2 exchange factor | Q8WZA2 | EPAC2 activation, biochemical qHTS; response scale: 100% = 6.5 mM cAMP response | Potency, µM (highest dose often 154 µM), without a hit: at the highest dose activation, usual class: activators | hit rate 0.079% among 360,000; also: nearly all actives have a fitted effect of over 50% in size
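Nucleotide exchange monitored as fluorescence drop when BODIPY-GDP leaves Rap1B. Reaction: 100 nM EPAC2, 250 nM RAP1B-BODIPY-GDP, 50 uM GDP, room temperature, kinetic read over 30 min. Activity expressed relative to 6.5 mM cAMP.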
EPAC2 antag – antagonists of human EPAC2 | hit rate 0.18% among 360,000 | EPAC2 GEF exchange of Rap1B-BODIPY-GDP, fluorescence | Q8WZA2 | Potency, µM (titrated, usually from 114 µM), inactives show top-dose activity, negative = inhibition, usual class: inhibitors | AID 720708; also: % is scaled to controls: 0 for no effect and ±100 for the full control effect; nearly all actives have a fitted effect of over 45% in size
EPAC1 antagonist – EPAC1 (human) antagonism; AID 720709; hit rate 0.14% among 360,000; EPAC1 GEF assay, Rap1b-BODIPY-GDP exchange fluorescence; O95398; Potency, µM (highest dose often 115 µM), for inactives: at the top dose activity change, negative = inhibition, most hits filed as inhibitors;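 also: plate controls were vehicle for no effect and positive control for full effect; nearly all actives have a fitted effect of over 50% in size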
USP1-UAF1 inh – blocks the human USP1/UAF1 deubiquitinase complex; AID 743255; recombinant USP1/UAF1, Ub-Rhodamine cleavage fluorescence; Potency, µM (titrated, usually from 57.1 µM), inactives show at the top dose activity change, negative = inhibition, most hits filed as inhibitors; hit rate 0.23% among 390,000; O94782; also: % is scaled to controls: 0 for no effect and ±100 for the full control effect; nearly all actives have a fitted effect of over 60% in size
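USP1/UAF1 complex at 1 nM was preincubated with compound for 15 min at room temperature, then Ub-Rho substrate (150nM final) was added. Fluorescence (480/540 nm) was read kinetically, 6 reads every 60 seconds.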
* marks the source's active call; other numbers are inactive results; u = inconclusive; x = no result given. Only some compounds are listed: those with a hit (about 0.49% of all), similar ones and a draw of the others. Calls follow the shape of the dose curve; as a rule, active = well fitted curve in the direction sought with a large enough effect; inconclusive = small, poorly fitted or top-dose-only effect, or another doubt; inactive = no such curve, though single readings can be large; an effect the other way counts as inactive or inconclusive. Potency is read from the fitted curve at half-maximal effect.

SMILES | EPAC1 ag | EPAC2 agonist | EPAC2 antag | EPAC1 antagonist | USP1-UAF1 inh
COc1cccc(Cn2c(CNC(=O)c3cc([N+](=O)[O-])ccc3Cl)nc3cccnc32)c1 | x | x | x | x | -2%
CCOc1ccc(CCNC(=O)c2nnc(Cc3ccc(Cl)cc3Cl)o2)cc1OCC | x | x | x | x | -12%
COc1ccc(N2CCN(C(=O)c3cc(-c4cc(OC)ccc4OC)nc4ccccc34)CC2)cc1 | -4% | 7% | 4% | 1% | u
CCCC(=O)NC1=C(Cl)C(=O)c2ccccc2C1=O | 15% | -1% | 0% | -11% | 18µM*
O/C(=C\c1ccc2ccccc2n1)c1ccc(O)cc1O | 2% | 10% | 52% | 6% | 28µM*
CCc1ccc(Sc2cc(C(=O)NCCCN3CCC(C)CC3)c3ccccc3n2)cc1 | x | x | x | x | -26%
C=CCC(CC=C)(CNC(=O)C(=O)Nc1cccc(C(F)(F)F)c1)c1ccccc1 | x | x | x | x | -6%
CN1CCN(c2nc(-c3cccs3)cs2)CC1 | 7% | 1% | -5% | -4% | -3%
Cc1ccc(S(=O)(=O)NN2C(=O)/C(=C\c3ccc(Cl)cc3)SC2=S)cc1 | -4% | -2% | -21% | u | -6%
Cc1cc(S(=O)(=O)Nc2ccc(-c3ccc(N4CCCCCC4)nn3)cc2)c(C)cc1Cl | x | x | x | x | -14%
O=C(CSc1nnc(CN2CCOCC2)n1-c1ccccc1)N1CCc2ccccc21 | 0% | 1% | 4% | 6% | -19%
CCOc1ccc(NC(=S)Nc2ccc3nsnc3c2)cc1 | 9% | 12% | 3% | -8% | 28µM*
O=C(N/N=C/c1ccc(-c2ccccc2C(=O)O)o1)c1cccs1 | 2% | -4% | 6% | 3% | -24%
O=C(O)CN1C(=O)/C(=C\c2cc(Br)ccc2OCc2ccccc2F)SC1=S | 6% | 0% | 56µM* | u | u
O=C(N/N=C/c1ccc(O)c(Br)c1)c1cc2c(ccc3ccccc32)o1 | 5% | 6% | -5% | 1% | -5%
CCOc1ccccc1NC(=O)CSc1ccc2nnc(CCNS(=O)(=O)c3ccccc3)n2n1 | x | x | x | x | -15%
COc1ccc(CNC(=O)c2ccc3c(c2)CCN3S(=O)(=O)c2ccc(C)cc2)cc1 | x | x | x | x | -13%
Cn1c(C(=O)NCc2ccc(F)cc2)cc2cc(S(=O)(=O)N3CCCCC3)ccc21 | x | x | x | x | -17%
NC(=S)N/N=C/c1cccc(O)c1O | 2% | 4% | 1% | -21% | -12%
N#C/C(=C\c1ccccn1)c1nc2ccccc2s1 | -42% | -107% | 25µM* | u | 424%
O=c1oc(-c2ccccc2)c(-c2ccccc2)c2ccccc12 | 4% | 4% | 45µM* | -19% | -23%
O=c1cc(CN2CCN(S(=O)(=O)c3cccc(Cl)c3)CC2)c2ccc(O)cc2o1 | -7% | -12% | -9% | 79µM* | -18%
CCOc1ccc(Oc2ccccc2NC(=O)CN2C(=O)NC3(CCCC3)C2=O)cc1 | 28µM* | -5% | -4% | -20% | -2%
C=C1CCN(C(Cc2ccccc2)C(=O)OC)S(=O)(=O)c2ccc(F)cc21 (configuration not stated) | -17% | 12% | 56µM* | -20% | -24%
O=C(CN1C(=O)/C(=C2/SC(=S)N(CCS(=O)(=O)O)C2=O)c2ccccc21)Nc1cccc(C(F)(F)F)c1 | 0% | -6% | 56µM* | 40µM* | -5%
SMILES | EPAC1 ag | EPAC2 agonist | EPAC2 antag | EPAC1 antagonist | USP1-UAF1 inh
CN1CCc2nc3sc(C(=O)c4ccc(F)cc4)c(N)c3cc2C1 | x | x | x | x | -25%
COc1ccccc1CCC(=O)N1CCN(C(=O)c2ccccc2)CC1 | 9% | 11% | -6% | -2% | 3%
O=c1oc2ccc(Cl)cc2nc1/C=C(\O)c1cccs1 | 12% | 100µM* | 100% | -12% | -7%
CCNc1ccc2noc3c2c1C(=O)c1ccccc1-3 | 112µM* | 89µM* | 152% | 415% | u
CCOC(=O)C1=C(C)N=c2sc(=Cc3ccc(OCC(=O)O)cc3)c(=O)n2C1c1ccc(Cl)cc1 (configuration not stated) | -42% | -14% | 60% | u | x
COc1cc(CNc2ccc(O)cc2)cc(Br)c1OCc1ccccc1 | 17% | 14% | u | 40µM* | -27%
Cc1ccc(N2C(=O)c3cccc4c(N5CCN(C)CC5)ccc(c34)C2=O)c2cccnc12 | 22% | -13% | 8% | 5% | 28µM*
Nc1ccc2c(c1)C(=O)C(=O)c1ccccc1-2 | -9% | -12% | 8.9µM* | u | 1.3µM*
CC(=O)NC(c1ccccc1)c1cc(Cl)c2cccnc2c1O (configuration not stated) | -2% | 7% | 40µM* | 1% | -9%
Cc1ccc(-n2c(=O)[nH]c3cc(C(=O)NCc4ccccc4)ccc3c2=O)cc1 | x | x | x | x | -27%
CCN(CC)c1ccc2c(-c3ccc(S(=O)(=O)O)cc3S(=O)(=O)[O-])c3ccc(=[N+](CC)CC)cc-3oc2c1 | 63µM* | u | u | 32% | 32µM*
COc1ccccc1CCNC(=O)Cc1c(C)c2c(cc(C)c3c(C)coc32)oc1=O | x | x | x | x | 13%
O=C1C(O)=C(O)C(=O)c2ccccc21 | -31% | 13% | u | u | 16µM*
COc1cccc(OC)c1OC(=O)/C=C/c1ccc(C)o1 | 2% | 14% | 56µM* | -13% | u
CC(C)c1nnc(N2C(=O)C(O)=C(C(=O)c3cccs3)C2c2ccccc2)s1 (configuration not stated) | -10% | -12% | 0% | 3% | -12%
COc1cccc2cc(C(C)N(CCCN3CCOCC3)C(=S)Nc3cccc(C)c3)oc12 (configuration not stated) | 9% | 21% | -8% | 56µM* | -8%
CCc1cccc(CC)c1NC(=O)CCS(=O)(=O)c1ccc(Br)s1 | x | x | x | x | -18%
COC(=O)c1ccc(NC(=O)CCn2c(=O)oc3ccccc32)cc1 | -17% | -2% | 13% | -22% | -18%
COc1ccc(NC(=O)CN2CCCN(S(=O)(=O)c3ccc(Br)cc3)CC2)c(OC)c1 | x | x | x | x | -20%
O=S(=O)(O)c1cccc(N=Nc2c(O)ccc3ccccc23)c1 | -2% | -3% | 35µM* | -13% | u
CC1CC1c1ccc(/C=C(\C#N)C(=O)Nc2ccccc2Cl)o1 (configuration not stated) | 100µM* | 4% | 5% | -14% | u
Cc1ccc(C2N3CC4(C)CN2CC(c2ccccc2)(C3)C4=O)cc1 (configuration not stated) | x | x | x | x | -9%
CCN(CC)c1nc2c(S(=O)(=O)c3ccc(C)cc3)nnn2c2ccsc12 | x | x | x | x | -7%
